# Screens from PubChem BioAssay.
# Most compounds without a hit are left out; they make up all but 5% or so of the library.
# SENP8 block-1: SENP8 protease inhibition | 1.2% of 330,000 active | Q96LD8 | AID 2540 | inhibition, % at 10 µM | purified SENP8, Z-RLRGG-aminoluciferin cleavage, luminescence; in the data active = inhibition above about 50%
# Target sequence (Q96LD8 whole entry, looked up): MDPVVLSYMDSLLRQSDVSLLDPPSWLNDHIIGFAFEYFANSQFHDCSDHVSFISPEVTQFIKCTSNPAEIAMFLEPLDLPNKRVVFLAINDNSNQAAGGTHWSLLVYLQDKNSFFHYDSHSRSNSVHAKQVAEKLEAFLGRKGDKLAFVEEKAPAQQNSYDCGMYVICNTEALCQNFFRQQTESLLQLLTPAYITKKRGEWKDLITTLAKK
# SENP7 block: blocks the human protease SENP7; AID 434973; inhibition, % at 5 µM; 1.5% of 330,000 active; recombinant SENP7, Z-RLRGG-aminoluciferin luminescence, 40 min;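 active = inhibition above about 50% at the single test dose, limit read from the data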
# SENP6 block: inhibitors of human SENP6 protease | Q9GZR1 | Recombinant SENP6 catalytic domain, aminoluciferin luminescence | inhibition, % at 10 µM | 1.8% of 330,000 active;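 active = inhibition above about 50% at the single tested dose, limit read from the data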
# EBI2 antag: antagonists of human EBI2 receptor; P32249; EBI2 beta-arrestin recruitment, luminescence, 7a,25-OHC stimulated; inhibition, % at 5 µM; 0.81% of 360,000 active; in the data active = inhibition above about 38%;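 also: enzyme fragment complementation signal reports receptor beta-arrestin coupling in cells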
# Target sequence (P32249 whole entry, looked up, the tested form may be a part): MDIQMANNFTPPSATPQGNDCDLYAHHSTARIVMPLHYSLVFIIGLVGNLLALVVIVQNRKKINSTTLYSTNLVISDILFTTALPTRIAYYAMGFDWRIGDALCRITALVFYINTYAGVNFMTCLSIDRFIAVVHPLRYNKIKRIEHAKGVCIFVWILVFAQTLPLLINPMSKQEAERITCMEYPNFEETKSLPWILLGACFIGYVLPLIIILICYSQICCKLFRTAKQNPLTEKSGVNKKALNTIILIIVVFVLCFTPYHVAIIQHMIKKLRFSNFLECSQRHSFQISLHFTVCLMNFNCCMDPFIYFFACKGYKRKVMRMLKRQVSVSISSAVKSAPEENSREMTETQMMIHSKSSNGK
# AHR activator: human AHR activation; AID 2796; P35869; activation, % at 5 µM; AHR-responsive luciferase reporter cells, luminescence; 2.5% of 320,000 active; in the data active = activation above about 47%
# SENP8 block-2: inhibitors of human SENP8 protease; recombinant SENP8, Nedd8 substrate fluorescence; AID 602440; Q96LD8; inhibition, % at 20 µM; 0.64% of 360,000 active; in the data active = inhibition mostly above about 40%, no sharp cut-off; inactive = mostly below about 27%
# SENP8 conf: SENP8 (human) inhibition, single concentration confirmation. inhibition, % at 25 µM. purified SENP8, Nedd8-AMC/pro-Nedd8 cleavage fluorescence, 30 min. shares compounds with SENP8 block-2. 15% of 1,400 active; in the data active = inhibition mostly above about 39%, no sharp cut-off; inactive = mostly below about 34%
# Hits are given with their value; 0 = inactive; - = no result given.
SMILES,SENP8 block-1,SENP7 block,SENP6 block,EBI2 antag,AHR activator,SENP8 block-2,SENP8 conf
Cc1cccc(C)c1NC(=O)c1ccc([N+](=O)[O-])s1,0,0,0,0,0,29,0
CC(=O)Nc1ccc(NC(=O)c2cc([N+](=O)[O-])cc([N+](=O)[O-])c2)cc1,0,0,0,0,0,0,-
CC(C)NC(=O)C1(C)CCN1C(=O)Cc1ccc(-c2ccccc2)cc1 (stereo unspecified),-,-,-,0,-,0,-
COc1ccc(NC(=O)C(=O)NCCN2CCN(C(=O)c3ccco3)CC2)cc1,0,0,0,0,0,0,-
CCc1nnc(NS(=O)(=O)c2ccc(Nc3ccc([N+](=O)[O-])c4nonc34)cc2)s1,0,0,0,0,0,45,0
O=C1CCCC2=C1C1(O)C(=O)c3ccccc3C1(O)O2 (stereo unspecified),0,0,0,0,0,51,89
CCOC(=O)C1(C)C=C(Nc2ccc(O)cc2)C(=O)N1c1ccc(O)cc1 (stereo unspecified),0,0,0,0,0,61,0
CCOC(=O)[C@]12CCCC=C1N(CCC1=CCCCC1)C(=O)[C@H](CC(=O)NCCCN1CCCC1=O)C2,-,-,-,0,-,42,0
Cc1ccc(NC(=O)CCC(=O)N/N=C/c2ccc([N+](=O)[O-])o2)cc1C,0,0,0,0,0,62.8,0
CCOC(=O)c1ccc(NC(=O)CCN2C(=O)C3CC=CCC3C2=O)cc1 (stereo unspecified),0,0,0,0,-,34.3,0
CC(C)C(=O)NS(=O)(=O)c1ccc(N)cc1,0,0,0,0,0,46.9,0
Cc1nc2nc(C)c(CCC(=O)O)c(C)n2n1,0,0,0,0,0,0,-
CON(C)S(=O)(=O)c1cccc(C(=O)N(CC(=O)Nc2ccccc2C(F)(F)F)Cc2ccco2)c1,0,0,0,0,0,0,-
O=C(NC(=S)Nc1nc2c(s1)CCCC2)c1ccc(C(=O)c2ccccc2)cc1,0,0,0,0,0,0,-
COc1ccc(C)cc1NC(=O)CCNS(=O)(=O)c1ccc2c(c1)CC(C)N2C(C)=O (stereo unspecified),0,0,0,0,0,0,-
O=c1cc(-c2cccc([N+](=O)[O-])c2)[nH][nH]1,0,0,0,0,0,43,0
CCOC(=O)CC(=O)Nc1ccc(C)cc1,0,0,0,0,0,40,0
CNc1cccccc1=S,0,0,0,0,0,62,0
Cc1nnc2n(-c3ccccc3)c(=O)c3ccccc3n12,0,0,0,0,0,41,0
COc1cc(NCCCCCCN)c2ncccc2c1OC,-,-,-,0,-,72,96
CCOc1cc(CNc2ccc(OC)cc2)cc(Br)c1OCC(=O)NC(C)(C)C,0,0,0,0,0,47,0
CC(C)c1cc(C(=O)OCC(=O)NC2CCS(=O)(=O)C2)c(O)c(C(C)C)c1 (stereo unspecified),-,-,-,0,-,0,-
COc1ccc(C(=O)N/N=C/C(Br)=C/c2ccccc2)cc1,0,0,0,0,0,0,-
O=[N+]([O-])c1cc(Cl)ccc1NCCNS(=O)(=O)c1ccccc1,0,0,0,0,0,42.6,0
O=C(Nc1c(-c2ccccc2)[nH][nH]c1=O)c1ccc(Br)cc1,-,-,-,0,-,58.1,0
SMILES,SENP8 block-1,SENP7 block,SENP6 block,EBI2 antag,AHR activator,SENP8 block-2,SENP8 conf
CCOc1ccc(OCCCCN2CCCC2)cc1,0,0,0,0,0,42.0,0
COc1ccc(-c2ccc(C(c3c(C)[nH][nH]c3=O)c3c(C)[nH][nH]c3=O)o2)c([N+](=O)[O-])c1,0,0,0,0,-,37.6,0
Cc1cccc(NC(=O)CCS(=O)(=O)c2cccc3nsnc23)c1C,0,0,0,0,0,41,0
O=C(O)C1CN(C(=O)c2cccc(Br)c2)C1,0,0,0,0,0,0,-
COc1cc(C)c(C(=O)Oc2cc(C)c(C(=O)O)c(O)c2C)c(O)c1C(=O)O,0,0,0,0,0,0,-
COc1cc(CC(=O)OCC(=O)Nc2cc([N+](=O)[O-])ccc2Cl)cc(OC)c1OC,0,0,0,0,0,40,0
CCc1ccc(NC(=O)CN2CCc3ccccc3C2)cc1,0,0,0,0,0,70,0
C/C(=C\C(=O)c1ccccc1)Nc1ccc(O)cc1,0,0,0,0,0,84,0
O=c1cc(-c2ccccc2)oc2ccccc12,0,0,0,0,0,43,0
O=C(COc1ccc(Br)cc1CO)Nc1ccc(F)cc1,0,0,0,0,0,41,0
COc1cc(CCC(O)CC(=O)CCc2ccccc2)ccc1O (stereo unspecified),0,0,0,0,0,46,0
CC(C)(C)c1ccc(/C=N/Nc2cccc(C(=O)O)c2)cc1,0,0,0,0,0,0,-
Cc1ccc(C(=O)COc2ccccc2-c2ccccc2)cc1,0,0,0,0,0,45,0
COc1cc(C(C)=O)ccc1OCC(=O)N(CCC1=CCCCC1)c1c(N)n(Cc2ccccc2)c(=O)[nH]c1=O,0,0,0,0,0,0,-
Nc1cc([N+](=O)[O-])cc2oc(-c3ccccc3)cc12,0,0,0,0,0,36,0
O=C(COc1ccccc1)NCc1cccs1,0,0,0,0,0,42.4,0
CC1(C(=O)NS(=O)(=O)c2cccs2)CCN1C(=O)C1(c2ccc(Cl)cc2)CCC1 (stereo unspecified),-,-,-,0,-,0,-
Cc1ccc(C=Nc2ccc(N(C)C)cc2)o1,0,0,0,0,0,45.4,0
COC(=O)[C@H](CO)N1C(=O)[C@@H]2[C@H](C1=O)C1C=C[C@H]2C1,-,-,-,0,-,0,-
O=C(Cc1cccc(NC(=O)C2CCN(C(=O)C3CCCCC3)CC2)c1)Nc1cccc(C(=O)N2CCCCC2)c1,-,-,-,0,-,0,-
Cc1ccc(NC(=S)N2CCN(c3ccccn3)CC2)cc1C,0,0,0,0,0,0,-
COC(=O)[C@H](NC(=O)c1cc([C@@H](NC(=O)OC(C)(C)C)C(C)C)sc1N)C(C)C,-,-,-,0,-,0,-
CSCC[C@H](NC(=O)C1CCN(S(=O)(=O)c2ccc(C)cc2C)CC1)c1nc2ccccc2[nH]1,0,0,0,0,0,0,-
O=C(CNC(=O)c1cccs1)OCC(=O)c1ccc([N+](=O)[O-])cc1,0,0,0,0,0,0,-
